Source: PubChem
The list is not random: actives were taken first. Their share in the collection is about 6.5%.
A340 absorber = compound light absorbance at 340 nm, profiling panel, artefact control, biochemical, MLSMR library, data from PS, PMK, MK assays | compound absorbance at 340 nm, fold over control | fold change at 10 µM | 65,000 tested, under 10 active;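 active = at 10 µM dose, initial 340 nm absorbance at least 2 fold that of control wells; inactive = change under 2 fold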;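 also: initial absorbance extrapolated from kinetic A340 decline of NADH oxidation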
MK inhibit = S. pneumoniae MK inhibitors, primary screen, biochemical, PK/LDH-coupled NADH absorbance. mevalonate kinase [Streptococcus pneumoniae D39]. purified MK, PK/LDH-coupled NADH absorbance 340 nm. inhibition, % at 10 µM. actives 0.48% (n = 65,000). AID 555, 2006;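 active = ranked among the strongest by inhibition in the single 10 µM screen, a fixed top-ranked set picked for dose follow-up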
PMK inhibit = S. pneumoniae PMK inhibitors, primary screen, biochemical, mevalonate pathway, pilot trial included; phosphomevalonate kinase (Streptococcus pneumoniae D39); purified PMK, PK/LDH-coupled NADH absorbance 340 nm; inhibition, % at 10 µM; actives 0.49% (n = 65,000); AID 539, 2006;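 active = top-ranked compounds by inhibition in the single 10 µM screen, taking a fixed number of the strongest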;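 also: 0% = full reaction with DMSO carrier and 100% = background rate without enzyme reaction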
Fluor 339 460 = intrinsic fluorescence of library compounds, ex339/em460 – biochemical, MLSMR library, data from DPM-DC assay, artefact control, profiling panel. compound autofluorescence, ex339/em460 nm, NADH buffer; stronger effect = higher value; 1 = no-compound wells, NADH background. fluorescence fold increase at 10 µM. actives 5.5% (n = 65,000);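 active = at 10 µM, mean starting fluorescence two-fold or more over control wells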;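 also: signal is the first read of a kinetic run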
NADH coupling = inhibitors of PK/LDH coupling enzymes, profiling panel, artefact control, biochemical, MLSMR library | coupled PK/LDH NADH assays, four targets | IC50, µM (titrated, usually from 10 µM), without a hit: at the top dose inhibition | actives 0.02% (n = 65,000) | AID 774, 2007;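 active = single-dose screening hits from any of four coupled enzyme assays that gave an IC50 when retested across doses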;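 also: the DPM-DC format reads NADH fluorescence rather than 340 nm absorbance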
DPM-DC inhibit = S. pneumoniae DPM-DC inhibitors, primary screen, biochemical, PK/LDH-coupled NADH fluorescence; calls only at 10 µM; AID 556, 2006; diphosphomevalonate decarboxylase (Streptococcus pneumoniae D39); actives 0.49% (n = 65,000); purified DPM-DC;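 active = the 320 compounds with the highest percent inhibition in the single-dose primary screen, excluding strongly autofluorescent ones, cut at about 32% in these data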;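 also: kinetic rate of NADH fluorescence loss reporting ADP formed by the decarboxylase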
The depositor's hits bear a star; i = inactive; x = no result shown; + = active, no number.

SMILES	A340 absorber	MK inhibit	PMK inhibit	Fluor 339 460	NADH coupling	DPM-DC inhibit
N#Cc1sc2nc(-c3ccccc3)cc(-c3ccco3)c2c1N	1.1	10	8	1.3	6%	i
CC(C)(C)CC(=O)Nc1nnc(-c2cccs2)s1	1.1	0	14	1.3	17%	+
O=C1CCCc2nc(N3CCc4ccccc43)ncc21	1.2	10	18	1.9	11%	i
Cc1ccc2c(c1)N(CC(=O)NCCc1c[nH]c3ccccc13)C(=O)CO2	0.99	0	10	1.1	3%	i
Cc1ccc(-c2nnc3ccc(SCC(=O)Nc4cc(C)on4)nn23)cc1	1	3	10	2*	5%	i
COCCn1c(-c2ccco2)nc2nc3ccccc3nc21	1	7	7	3*	4%	x
CCc1nc(NCC2CCCO2)c(C#N)c2c1COC(C)(C)C2 (stereo unspecified)	1	0	13	2.3*	7%	x
O=C1NC(=O)C2(COC3(CCCC3)OC2)S1	1	10	5	1.1	5%	i
N#Cc1cc2ccc(N3CCOCC3)cc2cc1C#N	1	10	4	2.5*	3%	x
COc1ccc(NC(=O)c2nc[nH]c2C(=O)Nc2ccccc2C)cc1	1.1	0	9	3.2*	7%	i
Cc1ccccc1Nc1nnc(SCC(=O)NC(=O)NCc2ccco2)s1	1.1	14	0	1.1	5%	i
CCOc1cc(C2Nc3ccccc3C(=O)N2c2ccccc2)ccc1O (stereo unspecified)	1.1	11	1	3.6*	6%	x
Nc1cc(C(=O)N2CCCC2)cc(C(=O)N2CCCC2)c1	1	4	3	1.4	2%	i
Cc1nc2sc(C(c3ccccc3)N3CCN(C)CC3)c(O)n2n1 (stereo unspecified)	1.1	4	5	1.1	3%	i
COc1cccc(OCCCCN2CCCCC2)c1	1	55*	0	1.1	19%	i
CCCCNC(=O)c1cc2c(=O)n3cccc(C)c3nc2n(CCN2CCOCC2)c1=N	1.1	4	1	3.8*	3%	x
COc1ccc(C2C3=C(CC(C)(C)CC3=O)N(CCN3CCOCC3)C3=C2C(=O)CC(C)(C)C3)cc1	1	0	0	3.4*	6%	i
CCOC(=O)c1cccc(S(=O)(=O)N(CCO)Cc2cc3cc(OC)c(OC)cc3[nH]c2=O)c1	1	0	9	1.3	3%	i
c1ccc2c(c1)[nH]c1c(N3CCCC3)ncnc12	1.1	13	13	1.4	10%	i
N#Cc1cn(-c2ccccc2)nc1-c1cc2ccccc2oc1=O	1.1	6	0	2.4*	3%	x
C=C(C)CSc1nnc(-c2ccccc2)n1N	1.1	1	0	1.1	0%	i
COC(=O)c1[nH]c2ccc(C)cc2c1NC(=O)CN1CCc2cc(OC)c(OC)cc2C1	1	10	15	2.2*	14%	i
Cc1c(N2C(=O)CSC23C(=O)Nc2ccccc23)c(=O)n(-c2ccccc2)n1C (stereo unspecified)	1	6	8	1.1	6%	i
Cc1ccc(OCc2nnc(NC(=O)Cc3cccs3)s2)cc1	1	11	0	1.1	4%	i
COc1cccc2c3c(c(C)nc12)CC(C)O3 (stereo unspecified)	1	6	3	3.7*	5%	x
CC(=O)Nc1sc2c(c1C#N)CCCCC2	0.99	10	15	1	3%	i
O=C(c1cccc(C(=O)N2CCN(c3ccccc3F)CC2)n1)N1CCN(c2ccccc2F)CC1	1	7	14	1.1	7%	i
